Source: PubChem BioAssay (EPA / NIEHS)
Where “and” joins values, the source holds several entries; their conditions need not be identical. Equal entries are not always repeated. Some compounds were tested as several samples or in several runs, with calls that do not always agree. Calls of active or inactive are those of the source. Rule for the calls: active = hit-call score of the fitted dose curve at least 0.9, where 1 is the maximum; inactive = score below 0.9.

Legend:
[1] = APR_HepG2_NuclearSize_72hr: Apredica 72-hour HepG2 Assay for Nuclear Size (AID 2282925); conditions: high-content imaging, actives raise or lower the signal
How it was run: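 Read-out: nuclear diameter from Hoechst 33342 images (ArrayScan, 20x, six fields/well), via cell-cycle image analysis. HepG2 were dosed 0.39–200 uM for 72 hr in 0.5% DMSO. Bidirectional fit relative to DMSO.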

[2] = ATG_CRE_CIS: Attagene CIS-FACTORIAL HepG2 Assay for human cAMP Responsive Element (CRE) binding protein 3 (AID 2282926); conditions: HepG2 CRE cis-reporter, Attagene multiplexed mRNA; actives raise or lower the signal
How it was run: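 Cells carrying cis-regulated reporter constructs respond through their own endogenous factors. After 24 h treatment, RNA is reverse-transcribed, amplified, labelled and sized by capillary electrophoresis; up- and down-regulation are both scored against vehicle.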

[3] = biological target: CCAAT/enhancer-binding protein beta (Homo sapiens) (UniProt P17676); test: ATG_C_EBP_CIS: Attagene CIS-FACTORIAL HepG2 Assay for human CCAAT/Enhancer Binding Protein (C/EBP) beta (AID 2282927); conditions: HepG2 Attagene cis-factorial transcription factor reporter; actives raise or lower the signal
How it was run: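 HepG2, transient MRTU transfection, 24 h treatment. RT-PCR plus CE fluorescence; DMSO negative control, bidirectional fit.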

[4] = ATG_CMV_CIS: Attagene CIS-FACTORIAL HepG2 Assay for human CMV (Internal Marker) (AID 2282928); conditions: HepG2 CMV promoter reporter, transcription factor profiling; actives raise or lower the signal;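 note: endpoint acts as a background internal control marker rather than a target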
How it was run: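 Bidirectional fits against DMSO are applied to reporter mRNA, read by RT-PCR with capillary electrophoresis, from HepG2 cells exposed 24 h. The endpoint serves as an internal CMV background marker within the cis-factorial reporter panel.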

[5] = ATG_DR4_LXR_CIS: Attagene CIS-FACTORIAL HepG2 Assay for human Liver X Receptor (LXR), DR4 submotif (AID 2282929); conditions: HepG2 Attagene DR4 cis-reporter, mRNA transcription; actives raise or lower the signal
How it was run: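 HepG2 cells transiently transfected with cis-promoter-driven multiplexed reporter units (DR4 element) were dosed for 24 h. Reporter mRNA was quantified by RT-PCR, fluorescent primer extension, HpaI digestion and capillary electrophoresis; bidirectional fitting versus DMSO baseline.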

[6] = biological target: Aryl hydrocarbon receptor (Homo sapiens) (UniProt P35869); test: ATG_Ahr_CIS: Attagene CIS-FACTORIAL HepG2 Assay for human Aryl Hydrocarbon Receptor (Ahr) (AID 2282930); conditions: HepG2 AhR cis-factorial reporter transcription; actives raise or lower the signal
How it was run: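 Endogenous factor activity is tracked through cis-promoter reporter units transfected into HepG2 cells. Transcript levels at 24 h are read by fluorescent RT-PCR and capillary electrophoresis, with activity in either direction scored relative to DMSO.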

[7] = ATG_AP_1_CIS: Attagene CIS-FACTORIAL HepG2 Assay for human Activator Protein 1 (AP-1) (AID 2282931); conditions: HepG2 Attagene cis-factorial AP-1 reporter mRNA; actives raise or lower the signal
How it was run: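 HepG2 cells transiently transfected with cis-element-driven multiplex reporter units; 24 h compound exposure. Reporter mRNA quantified by RT-PCR, FAM-labelled fragments resolved by capillary electrophoresis; bidirectional fit versus DMSO baseline.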

[8] = ATG_AP_2_CIS: Attagene CIS-FACTORIAL HepG2 Assay for human Activator Protein 2 (AP-2) (AID 2282932); conditions: HepG2 AP-2 cis-reporter, Attagene transcription factor profiling; actives raise or lower the signal
How it was run: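 Read-out: fluorescent reporter mRNA via RT-PCR and capillary electrophoresis, 24 h post-dose in transiently transfected HepG2. Endogenous factors drive cis-promoter reporters; gain or loss of signal fitted bidirectionally against DMSO.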

[9] = ATG_BRE_CIS: Attagene CIS-FACTORIAL HepG2 Assay for human Bone Morphogenetic Protein (BMP) Response Element (BRE) (AID 2282933); conditions: HepG2 BMP response element reporter, Attagene transcription factor profiling; actives raise or lower the signal
How it was run: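 A HepG2 multiplex reporter system measured inducible reporter mRNA 24 h post-dosing. Detection: RT-PCR, 6-FAM primer extension, HpaI digestion, capillary electrophoresis. Activity fitted bidirectionally relative to DMSO.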

[10] = biological target: Retinoic acid receptor alpha (Homo sapiens) (UniProt P10276); test: ATG_DR5_RAR_CIS: Attagene CIS-FACTORIAL HepG2 Assay for human Retinoic Acid Receptor Alpha (RARE), DR5 submotif (AID 2282934); conditions: HepG2 Attagene cis-factorial RARE DR5 reporter, mRNA; actives raise or lower the signal;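 for AC50: reporter responds to endogenous RAR alpha beta and gamma in HepG2 not RARA alone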
How it was run: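 After 24 h of chemical exposure, transiently transfected HepG2 cells were lysed for total RNA; the DR5-regulated reporter transcript was quantified via RT-PCR and capillary electrophoresis, with activity fitted bidirectionally against DMSO.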

[11] = biological target: Transcription factor E2F1 (Homo sapiens) (UniProt Q01094); test: ATG_E2F_CIS: Attagene CIS-FACTORIAL HepG2 Assay for human E2F Transcription Factor 1 (AID 2282935); conditions: HepG2 Attagene cis-reporter, E2F reporter RNA transcripts; actives raise or lower the signal
How it was run: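 Transient MRTU transfection of HepG2; 24 h compound exposure; RNA → oligo(dT) RT → PCR → FAM label → HpaI cut → CE fluorescence. Gain/loss of signal fit against DMSO.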

[12] = ATG_E_Box_CIS: Attagene CIS-FACTORIAL HepG2 Assay for human Enhancer Box (E-box) (AID 2282936); conditions: HepG2 E-box cis-reporter transcription, actives raise or lower the signal
How it was run: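 Transiently transfected HepG2, endogenous TF-driven reporters, 24 h dosing. Readout: RT-PCR plus capillary electrophoresis of fluorescent reporter fragments. Gain or loss of signal fitted bidirectionally against DMSO baseline.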

[13] = ATG_M_61_CIS: Attagene CIS-FACTORIAL HepG2 Assay for M61 Transcription Factor (Internal Marker) (AID 2282937); conditions: HepG2 Attagene CIS-FACTORIAL M61 internal marker reporter; actives raise or lower the signal
How it was run: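 HepG2 cells transiently transfected with cis-element-driven multiple reporter transcription units, dosed for 24 h. Reporter mRNA measured by RT-PCR, 6-FAM primer-extension labelling, HpaI digestion and capillary electrophoresis; bidirectional fit versus DMSO baseline.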

[14] = ATG_EGR_CIS: Attagene CIS-FACTORIAL HepG2 Assay for human Early Growth Response 1 (EGR1) (AID 2282938); conditions: HepG2 Attagene CIS-FACTORIAL EGR reporter mRNA; actives raise or lower the signal
How it was run: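 HepG2 cells transiently transfected with cis-promoter-driven multiplexed reporter transcription units; reporter mRNA measured 24 h after compound dosing by RT-PCR, 6-FAM primer extension, HpaI digestion and capillary electrophoresis. Bidirectional fit versus DMSO baseline.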

[15] = ATG_M_19_CIS: Attagene CIS-FACTORIAL HepG2 Assay for M19 Transcription Factor (Internal Marker) (AID 2282939); conditions: HepG2 Attagene CIS-FACTORIAL M19 internal marker reporter; actives raise or lower the signal
How it was run: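 Chemical-treated HepG2 (24 h) with MRTU constructs; reporter transcripts detected by fluorescent RT-PCR fragment analysis on capillary electrophoresis. Internal background marker, DMSO as baseline.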

[16] = ATG_ERE_CIS: Attagene CIS-FACTORIAL HepG2 Assay for Estrogen Response Element (ERE) (AID 2282940); conditions: HepG2 ERE cis-reporter, Attagene RNA transcript; actives raise or lower the signal
How it was run: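 Human liver cells (HepG2) bearing transiently transfected, promoter-regulated reporter units were exposed 24 h. Reporter mRNA induction was detected by capillary electrophoresis of labelled RT-PCR products and fitted bidirectionally to DMSO.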

[17] = ATG_Ets_CIS: Attagene CIS-FACTORIAL HepG2 Assay for human Erythroblast Transformation Specific (ETS) (AID 2282941); conditions: HepG2 ETS cis-reporter transcription, actives raise or lower the signal
How it was run: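 Endogenous transcription factor activity read as reporter mRNA via RT-PCR and capillary electrophoresis, with gain or loss fitted bidirectionally against DMSO. Human HepG2 liver cells, transiently transfected CIS reporter constructs, 24 h exposure.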

[18] = biological target: Hepatocyte nuclear factor 3-beta (Homo sapiens) (UniProt Q9Y261); test: ATG_FoxA2_CIS: Attagene CIS-FACTORIAL HepG2 Assay for human Forkhead box A2 (FOXA2) (AID 2282942); conditions: HepG2 cis-reporter transcription factor activity, 24 h; actives raise or lower the signal
How it was run: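 HepG2 cells transiently transfected with multiple cis-regulated reporter transcription units, dosed for 24 h. Reporter mRNA measured by RT-PCR, 6-FAM labelling, HpaI digestion and capillary electrophoresis; bidirectional fitting against DMSO baseline.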

[19] = ATG_FoxO_CIS: Attagene CIS-FACTORIAL HepG2 Assay for human Forkhead box O (FoxO) (AID 2282943); conditions: HepG2 Attagene cis-reporter, FoxO element, mRNA; actives raise or lower the signal
How it was run: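 Transfected HepG2 reporter cells exposed to test chemical for 24 h; reporter RNA measured by reverse transcription, PCR and fluorescent capillary electrophoresis; curves fitted for increases and decreases against DMSO.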

[20] = ATG_GATA_CIS: Attagene CIS-FACTORIAL HepG2 Assay for human GATA Binding Protein (AID 2282944); conditions: HepG2 GATA cis-element reporter, Attagene multiplex mRNA; actives raise or lower the signal
How it was run: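 Transfected cis-reporter HepG2 cells were treated with chemicals for 24 hours. Total RNA was then converted to cDNA, amplified with reporter-specific primers and analysed by fluorescent capillary electrophoresis, using DMSO-treated wells as baseline.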

Measured: AC50

Sequence of Aryl hydrocarbon receptor (Homo sapiens) (P35869 whole entry, looked up): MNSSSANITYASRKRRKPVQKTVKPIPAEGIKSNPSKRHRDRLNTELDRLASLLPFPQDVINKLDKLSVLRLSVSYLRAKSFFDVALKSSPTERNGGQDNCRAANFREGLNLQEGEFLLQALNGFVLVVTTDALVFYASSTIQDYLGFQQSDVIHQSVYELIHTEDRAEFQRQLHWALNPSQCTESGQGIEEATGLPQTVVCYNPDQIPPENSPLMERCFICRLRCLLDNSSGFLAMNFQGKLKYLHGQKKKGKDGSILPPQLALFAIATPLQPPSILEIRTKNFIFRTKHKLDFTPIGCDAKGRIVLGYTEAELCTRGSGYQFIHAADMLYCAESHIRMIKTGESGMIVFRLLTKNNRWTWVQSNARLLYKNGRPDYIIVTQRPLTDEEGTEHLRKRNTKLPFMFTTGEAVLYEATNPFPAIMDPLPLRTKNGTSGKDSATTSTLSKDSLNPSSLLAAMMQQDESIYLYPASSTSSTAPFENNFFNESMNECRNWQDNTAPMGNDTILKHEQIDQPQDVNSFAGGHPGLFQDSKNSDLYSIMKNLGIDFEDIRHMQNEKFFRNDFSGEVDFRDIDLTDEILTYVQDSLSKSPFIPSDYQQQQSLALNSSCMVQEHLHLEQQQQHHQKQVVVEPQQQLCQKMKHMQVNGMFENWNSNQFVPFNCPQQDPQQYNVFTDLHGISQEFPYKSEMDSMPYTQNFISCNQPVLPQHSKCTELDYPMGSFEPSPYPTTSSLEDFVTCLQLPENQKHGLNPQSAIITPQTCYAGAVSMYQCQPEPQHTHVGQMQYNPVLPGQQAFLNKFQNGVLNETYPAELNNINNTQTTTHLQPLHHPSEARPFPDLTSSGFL
Sequence of Transcription factor E2F1 (Homo sapiens) (Q01094 whole entry, looked up): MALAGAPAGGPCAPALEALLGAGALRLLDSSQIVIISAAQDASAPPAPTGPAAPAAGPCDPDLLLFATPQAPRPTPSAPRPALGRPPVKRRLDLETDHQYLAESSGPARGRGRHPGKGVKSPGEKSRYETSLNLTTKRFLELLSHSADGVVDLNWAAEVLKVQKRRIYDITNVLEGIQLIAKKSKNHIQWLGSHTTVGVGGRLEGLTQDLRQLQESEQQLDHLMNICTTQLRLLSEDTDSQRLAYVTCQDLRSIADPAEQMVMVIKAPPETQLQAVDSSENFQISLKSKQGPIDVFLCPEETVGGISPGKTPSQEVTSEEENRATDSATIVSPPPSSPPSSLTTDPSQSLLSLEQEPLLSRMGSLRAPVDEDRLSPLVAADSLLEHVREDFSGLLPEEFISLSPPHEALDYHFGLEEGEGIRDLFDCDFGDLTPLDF
Sequence of Hepatocyte nuclear factor 3-beta (Homo sapiens) (Q9Y261 whole entry, looked up): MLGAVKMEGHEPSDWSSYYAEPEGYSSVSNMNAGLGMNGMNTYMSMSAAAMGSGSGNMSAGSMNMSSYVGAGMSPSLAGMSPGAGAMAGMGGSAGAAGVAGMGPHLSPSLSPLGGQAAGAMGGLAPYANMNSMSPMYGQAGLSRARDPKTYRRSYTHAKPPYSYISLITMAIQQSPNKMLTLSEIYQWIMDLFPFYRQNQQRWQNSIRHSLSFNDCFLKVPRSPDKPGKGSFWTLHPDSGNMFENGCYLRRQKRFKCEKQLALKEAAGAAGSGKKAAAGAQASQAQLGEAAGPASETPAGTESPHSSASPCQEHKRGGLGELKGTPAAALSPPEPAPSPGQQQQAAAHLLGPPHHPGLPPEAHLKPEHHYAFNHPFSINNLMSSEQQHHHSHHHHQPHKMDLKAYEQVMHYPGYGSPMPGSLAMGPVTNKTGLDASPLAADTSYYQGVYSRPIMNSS
Sequence of CCAAT/enhancer-binding protein beta (Homo sapiens) (P17676 whole entry, looked up): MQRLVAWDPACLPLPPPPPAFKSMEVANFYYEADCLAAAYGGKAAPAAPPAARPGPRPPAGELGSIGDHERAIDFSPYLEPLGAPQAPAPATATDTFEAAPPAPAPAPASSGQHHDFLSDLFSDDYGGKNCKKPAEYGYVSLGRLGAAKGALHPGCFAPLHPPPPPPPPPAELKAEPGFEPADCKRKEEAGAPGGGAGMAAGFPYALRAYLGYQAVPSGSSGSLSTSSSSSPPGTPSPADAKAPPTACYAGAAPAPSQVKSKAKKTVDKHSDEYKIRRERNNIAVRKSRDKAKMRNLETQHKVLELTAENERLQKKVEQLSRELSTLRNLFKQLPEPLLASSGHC
Sequence of Retinoic acid receptor alpha (Homo sapiens) (P10276 whole entry, looked up): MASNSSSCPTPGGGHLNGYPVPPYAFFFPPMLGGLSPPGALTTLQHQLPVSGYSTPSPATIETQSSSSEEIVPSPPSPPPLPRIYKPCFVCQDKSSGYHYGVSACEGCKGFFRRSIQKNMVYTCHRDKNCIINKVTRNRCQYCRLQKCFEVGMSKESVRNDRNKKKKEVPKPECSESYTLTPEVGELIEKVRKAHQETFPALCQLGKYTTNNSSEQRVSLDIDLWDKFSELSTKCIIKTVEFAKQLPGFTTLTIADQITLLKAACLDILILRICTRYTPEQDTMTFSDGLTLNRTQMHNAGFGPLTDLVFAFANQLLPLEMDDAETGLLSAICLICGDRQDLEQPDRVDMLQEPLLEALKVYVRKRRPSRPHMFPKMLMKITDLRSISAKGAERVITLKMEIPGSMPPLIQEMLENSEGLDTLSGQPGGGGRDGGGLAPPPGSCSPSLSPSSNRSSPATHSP

c1ccc2c(c1)Cc1ccccc1-2
active: [16] 100 µM
inactive: all other assays above

CCCOC(=O)c1ccc(O)cc1
active: [2] 171 µM | [4] 121 µM | [5] 26.1 µM | [9] 79.3 µM | [10] 25.2 µM | [14] 157 µM
inactive: [1] | [2] | [3] | [4] | [5] | [6] | [8] | [9] | [10] | [11] | [12] | [13] | [14] | [15] | [17] | [19] | [20]

O=c1c(-c2ccc(O)cc2)coc2cc(O)ccc12
inactive: [1] | [2] | [3] | [5] | [6] | [7] | [8] | [9] | [10] | [11] | [12] | [13] | [14] | [15] | [17] | [18] | [19] | [20]
active: [3] 100 µM and 75.6 µM | [6] 69.7 µM

CN(C)C=O
not listed: [18]
inactive: all other assays above

CC(O)CO (stereo not drawn)
not listed: [18]
inactive: all other assays above

OCCC(F)(F)C(F)(F)C(F)(F)C(F)(F)C(F)(F)C(F)(F)C(F)(F)C(F)(F)F
inactive: [1] | [3] | [4] | [5] | [6] | [7] | [8] | [9] | [11] | [12] | [13] | [15] | [19] | [20]
active: [2] 26.3 µM and 124 µM | [5] 40.1 µM | [7] 39.1 µM | [12] 261 µM | [14] 26.5 µM and 150 µM | [17] 50.7 µM and 150 µM

CCCCOCCO
active: [16] 134 µM
inactive: all other assays above

CC1=C(/C=C/C(C)=C/C=C/C(C)=C/C(=O)O)C(C)(C)CCC1
active: [2] 52.4 µM and 3.28 µM | [3] 6.62 µM and 193 nM | [4] 75.8 µM | [5] 0.763 µM | [14] 21.5 µM | [19] 44.4 µM
inactive: [1] | [4] | [5] | [6] | [8] | [9] | [11] | [12] | [13] | [14] | [15] | [17] | [18] | [19] | [20]

O=C(O)Cc1cc(I)c(Oc2cc(I)c(O)c(I)c2)c(I)c1
active: [2] 18.3 µM | [3] 29.1 µM and 17.8 µM | [4] 22.4 µM and 16.7 µM | [5] 14.9 µM | [6] 89.3 µM | [8] 121 µM | [9] 51 µM | [10] 41.1 µM and 32.5 µM | [12] 113 µM | [14] 22.5 µM and 36.5 µM | [17] 38.1 µM | [19] 46.7 µM | [20] 115 µM
inactive: [1] | [2] | [5] | [6] | [8] | [9] | [11] | [12] | [13] | [15] | [17] | [19] | [20]
